# Screening results (PubChem)
# Methyltransferases = Primary Screen for Target Class Profiling of Small Molecule Inhibitors of Methyltransferases; purified enzyme, MTase-Glo SAH luminescence; stronger effect = lower value; calls only at 40 µM; 3.9% of 25,000 active; call rule not given here
#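 Each enzyme was assayed with SAM and its substrate. SAH formation detected by MTase-Glo luminescence; single-point 40 uM screen[…].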
# Active calls of the source: *; i = inactive; + = active, no number. This excerpt belongs to a sample that is enriched for hits. On the % scale 0 is the no-effect control and ±100 the full control effect.
SMILES,Methyltransferases
CSc1ccc2c(c1)C(N1CCN(C)CC1)Cc1ccccc1S2 (stereo not drawn),+
CN(C)[C@H]1CCCCN(C(=O)c2cn(CCN3CCNCC3)nn2)C1,i
CC[C@H](C)C(=O)O[C@H]1CCC=C2C=C[C@H](C)[C@H](CC[C@@H]3C[C@@H](O)CC(=O)O3)[C@H]21,+
CC1(COc2ccc3c(c2)ncn3-c2ccc3cccc(N4CCC(N)CC4)c3n2)COC1,+
COc1ccc(S(=O)(=O)NCC2Cn3cccc3C(=O)N2Cc2ccccc2)cc1 (stereo not drawn),i
COc1ccc2cc3n(c2c1)CC(C)(C(=O)NCC1CCCO1)N(CCc1ccc(Cl)cc1)C3=O (stereo not drawn),i
CC1CCCCC1NC(=O)C1(C)Cn2c(ccc2-c2ccco2)C(=O)N1CCc1ccccc1 (stereo not drawn),i
C[C@@H]1C(=O)O[C@H]2[C@H]1CC[C@@]1(C)C(=O)C=C[C@@](C)(O)[C@H]21,i
O=c1c2ccccc2n2c(=O)n(Cc3c(F)cccc3Cl)nc2n1Cc1ccc(F)cc1,i
CC(=O)N[C@@H](CS)C(=O)O,i
O=C(CCc1nnc2n(Cc3ccc(Cl)cc3)c(=O)c3ccccc3n12)NCCCN1CCCC1=O,i
Cc1ccc(NC(=O)CSc2nnc3n(Cc4ccccc4)c(=O)c4ccccc4n23)c(C)c1,i
CC1(C)CCC2(C(=O)O)C(O)CC3(C)C(=CCC4C5(C)CCC(OC6OC(CO)C(O)C(O)C6OC6OC(CO)C(O)C(O)C6OC6OCC(O)(CO)C6O)C(C)(C)C5CCC43C)C2C1 (stereo not drawn),i
CCC[C@@H]1O[C@@H]2C[C@H]3[C@@H]4CCC5=CC(=O)C=C[C@]5(C)[C@H]4[C@@H](O)C[C@]3(C)[C@]2(C(=O)CO)O1,i
COc1ccc(Nc2nc3c(S(=O)(=O)c4ccc(F)cc4)nnn3c3ccccc23)cc1,i
CN(CCc1ccc(Nc2ncc(-c3cccnc3)s2)cc1)Cc1ccccc1,+
CNc1nccnc1-c1cccc(CN2CCOCC2)c1,i
O=C(OC1C=C(CO)C2C(OC3OC(CO)C(O)C(O)C3O)OC=CC12O)c1ccc(O)cc1 (stereo not drawn),i
O=S(=O)(NCCN1CCOCC1)c1ccc(Cc2ccc(S(=O)(=O)NCCN3CCOCC3)cc2)cc1,i
O=C(O)CCc1cc2ccoc2cc1O[C@@H]1O[C@H](CO)[C@@H](O)[C@H](O)[C@H]1O,i
COc1ccccc1NC(=O)CSc1nnc2n(CCc3ccccc3)c(=O)c3ccccc3n12,i
CC(C)NC(=O)c1ccc2c(=O)n(Cc3ccccc3)c3nnc(SCc4ccc(F)cc4)n3c2c1,i
CCc1ccc(NC(=O)Cn2nc3n(CCCOC(C)C)c(=O)c4ccccc4n3c2=O)cc1,i
COc1ccc(CNC(=O)C2(C)Cn3cnc(C(=O)Nc4ccc(Cl)cn4)c3C(=O)N2C2CC2)cc1 (stereo not drawn),i
CC(C)COC(=O)c1ccc2c(c1)C1C=CCC1C(c1ccc(Cl)cc1)N2 (stereo not drawn),i
SMILES,Methyltransferases
CC(C)(O)C1CC=C(C(=O)OC[C@H]2O[C@@H](OC(=O)C3=CCC(C(C)(C)O)CC3)[C@H](O)[C@@H](O)[C@@H]2O)CC1 (stereo partly drawn),+
CCCCN1C(=O)c2ccccc2C(C(=O)NC2CC2)C12CCCCC2 (stereo not drawn),i
CNC(=O)[C@@H]1CN(C(=O)c2ccc(OC)nc2OC)C[C@H]1c1n[nH]c(C)n1,i
CCC(C)NC(=O)c1ccc2c(=O)n(C)c3nnc(SCc4ccccc4F)n3c2c1 (stereo not drawn),i
Cc1ccc(NC(=O)Cn2nc3n(CCc4ccccc4)c(=O)c4ccccc4n3c2=O)c(Cl)c1,i
CCC1c2ccc(C)n2CCN1C(=O)Nc1cccc(C)c1 (stereo not drawn),i
COc1cccc(OC)c1-c1nc(C(=O)N[C@@H](CC(C)C)C(=O)O)cn1-c1ccnc2cc(Cl)ccc12,i
COc1cccc(Nc2ncc3c(n2)C(C)(C(=O)N2CCN(c4ccccn4)CC2)CC3)c1 (stereo not drawn),i
CNCCC(Oc1ccccc1OC)c1ccccc1 (stereo not drawn),i
COc1ccc(-c2cc3n(n2)CC(C)(C(=O)NC2CCCCC2)N(Cc2ccccc2C)C3=O)cc1 (stereo not drawn),i
CC(C)(C)NCCCNC(=O)c1cccc(Br)c1,i
CCCCOc1ccc(C(=O)Nc2ccc(F)cc2F)cc1,i
COC(=O)C1=CO[C@@H](O[C@@H]2O[C@H](CO[C@@H]3O[C@H](COC(=O)/C=C/c4cc(OC)c(O)c(OC)c4)[C@@H](O)[C@H](O)[C@H]3O)[C@@H](O)[C@H](O)[C@H]2O)[C@@H]2C(CO)=CC[C@H]12,+
C=C1C(=O)OC2CC3(C)C(CC12)C(C)=CC(O)C3OC(C)=O (stereo not drawn),+
O=C(CCc1nnc2n(Cc3ccc(F)cc3)c(=O)c3ccccc3n12)N1CCN(Cc2ccccc2)CC1,i
CCOC(=O)c1cc2n(n1)CC(C)(C(=O)NCc1ccc(F)cc1)N(c1ccc(C)cc1C)C2=O (stereo not drawn),i
Cc1ccc(NC(=O)Cn2nc3n(C(C)C)c(=O)c4ccc(C(=O)NC5CCCC5)cc4n3c2=O)cc1,i
COc1ccc(-c2cnc3ccc(NCc4ccc(S(N)(=O)=O)cc4)nn23)cc1OC,+
COc1ccc(C(C)NC(=O)c2c(C)sc3ccn(C)c(=O)c23)cc1 (stereo not drawn),i
